Among the test systems are NCI-H23 lung; NCI-H226 lung; NCI-H322M lung; HOP-62 NSCLC; NCI-H460 lung; NCI-H522 lung; A549/ATCC NSCLC; 786-0 renal; COLO 205 colon; DU-145 prostate.
Holding throughout (assay): NCI-60 one-dose screen, 48 h (100 = growth as untreated, 0 = no growth, -100 = all killed)
Common to all, as to details: 10 µM

SMILES strings stand for the structures. About 83,000 compounds went through this panel and 20% of them were active in at least one assay; those are over-represented in the sample as a whole.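 Interpretation: 100, growth as untreated; towards 0, rising growth inhibition; 0, no net growth; 0 to -100, cell death. Compounds scoring below 10 were considered active.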 A number with no mark means an inactive call. The source made the active and inactive calls.

With `COc1ccc2c(c1)C(=O)c1c-2c(OCCN2CCCCC2)nc2ccc(OC)cc12`, the growth in the assay with NCI-H23 lung is 12.6%; in the assay on NCI-H226 lung it was 23.9%; in the assay with NCI-H322M lung it was 5.72% (active); with HOP-62 NSCLC it was 24.4%; with NCI-H460 lung it was -50.7% (active); with NCI-H522 lung, 25.1%. Also, the growth was 11.6% in the assay on A549/ATCC NSCLC, 18% in the assay with 786-0 renal, 28% in the assay on COLO 205 colon and 11.3% with DU-145 prostate.
With `O=C1/C(=C\c2ccc(F)cc2)CN(C(=O)c2ccccc2F)C/C1=C\c1ccc(F)cc1`, the growth in the assay with NCI-H23 lung was 16.4%; with NCI-H226 lung, -32.9% (active); in the assay with NCI-H322M lung it was 77.6%; with HOP-62 NSCLC, -15.5% (active); with NCI-H460 lung it was 17.8%; in the assay with NCI-H522 lung, -69.5% (active). Besides, the growth with A549/ATCC NSCLC was 12.9%; in the assay on 786-0 renal, -51% (active); in the assay on COLO 205 colon it was -42.9% (active); with DU-145 prostate, -10.4% (active).
Consider `C#Cc1ccc(-n2c(/C=C/c3ccc(Cl)c(F)c3)nc3ncccc3c2=O)cc1`, for which the growth was 18.3% in the assay with NCI-H23 lung; -74.5% (active) with NCI-H226 lung; -25% (active) in the assay on NCI-H322M lung; -57.6% (active) in the assay with HOP-62 NSCLC; -25.8% (active) with NCI-H460 lung; -66.7% (active) with NCI-H522 lung. The growth was -8.32% (active) with A549/ATCC NSCLC, 7.88% (active) in the assay on 786-0 renal, -90.2% (active) with COLO 205 colon and 3.49% (active) with DU-145 prostate.
Consider `COc1ccccc1CNCCN1C(=O)c2ccc3c4c(ccc(c24)C1=O)C(=O)N(CCNCc1ccccc1OC)C3=O`, for which the growth in the assay on NCI-H23 lung is -70.5% (active); in the assay with NCI-H226 lung, -74.7% (active); in the assay on NCI-H322M lung, -65.4% (active); in the assay on HOP-62 NSCLC, -79.8% (active); in the assay on NCI-H460 lung, -91.3% (active); in the assay on NCI-H522 lung, -83.4% (active). In addition, the growth with A549/ATCC NSCLC was -93% (active); in the assay on 786-0 renal it was -82.4% (active); in the assay with COLO 205 colon, -97.5% (active); with DU-145 prostate, -100% (active).
As for `Oc1[nH]c2cc(Cl)ccc2c1/C=c1/ccc2c(c1)N=C(c1cc(F)cc(F)c1)N=2`, the growth was 28.3% with NCI-H23 lung; 55.1% in the assay with NCI-H226 lung; 49.1% in the assay on NCI-H322M lung; 25.3% with HOP-62 NSCLC; 6.1% (active) in the assay on NCI-H460 lung; -3.39% (active) in the assay on NCI-H522 lung. The growth with A549/ATCC NSCLC was 37.9%; in the assay on 786-0 renal, 36.7%; with COLO 205 colon, -0.0984% (active); with DU-145 prostate it was -8.59% (active).
Turning to `CC(=O)c1cc(Cl)ccc1O`, the growth with NCI-H23 lung is 106%; in the assay with NCI-H226 lung, 98.1%; in the assay with NCI-H322M lung, 101%; in the assay on HOP-62 NSCLC it was 107%; in the assay with NCI-H460 lung, 101%; in the assay on NCI-H522 lung it was 118%. The growth in the assay with A549/ATCC NSCLC was 101%; in the assay with 786-0 renal, 104%; in the assay with COLO 205 colon, 112%; in the assay with DU-145 prostate, 105%.
For `Nc1c(C(=O)Nc2ccccc2Cl)sc2nc3c(cc12)C(=O)CCC3`, the growth in the assay with NCI-H23 lung is 42.3%; in the assay on NCI-H226 lung it was 75.9%; in the assay with NCI-H322M lung, 37.9%; in the assay with HOP-62 NSCLC, 83.3%; in the assay on NCI-H460 lung it was 12.4%; with NCI-H522 lung it was 32.8%. For the same compound, the growth in the assay on A549/ATCC NSCLC is 24.9%; in the assay on 786-0 renal it was 91.1%; in the assay with COLO 205 colon it was 3.38% (active); in the assay on DU-145 prostate it was 48.5%.
Regarding `Cc1cccc2c1O/C(=C\c1ccc([N+](=O)[O-])o1)C2=O`, the growth in the assay on NCI-H23 lung is -39.8% (active); in the assay on NCI-H226 lung, -57.8% (active); with NCI-H322M lung it was 37.9%; in the assay with HOP-62 NSCLC, -25.6% (active); with NCI-H460 lung it was -58.5% (active); in the assay with NCI-H522 lung, -77.4% (active). Moreover, the growth in the assay on A549/ATCC NSCLC is -12.2% (active); in the assay with 786-0 renal, -39.5% (active); in the assay on COLO 205 colon, -84.3% (active); with DU-145 prostate it was -62.7% (active).
Turning to `O=C(c1cccs1)c1ccccc1Cc1ccccc1`, the growth with NCI-H23 lung is 102%; in the assay with NCI-H226 lung, 92.3%; with NCI-H322M lung, 83.6%; with HOP-62 NSCLC, 96.6%; in the assay with NCI-H460 lung, 107%; in the assay with NCI-H522 lung, 100%. In addition, the growth in the assay on A549/ATCC NSCLC is 89.1%; in the assay with 786-0 renal, 108%; in the assay on COLO 205 colon, 116%; in the assay on DU-145 prostate, 128%.
With `CCN1CCC2(CC1)OC(c1ccccc1)C(c1ccccc1)O2` (stereo not given), the growth in the assay on NCI-H23 lung is 106%; in the assay with NCI-H226 lung, 96.6%; in the assay on NCI-H322M lung it was 133%; with HOP-62 NSCLC, 114%; in the assay with NCI-H460 lung, 118%; with NCI-H522 lung, 116%. Further, the growth with A549/ATCC NSCLC was 105%; with 786-0 renal, 92.7%; in the assay on COLO 205 colon, 106%; in the assay with DU-145 prostate it was 115%.
Regarding `CCCCCCN1CCN(Cc2ccc(N(CC)CC)cc2)C(=O)C1=O`, the growth was 39.9% in the assay on NCI-H23 lung; 64.2% in the assay with NCI-H226 lung; 32% in the assay on NCI-H322M lung; 33.3% in the assay on HOP-62 NSCLC; 10.5% in the assay on NCI-H460 lung; -7.64% (active) in the assay with NCI-H522 lung. The growth with A549/ATCC NSCLC is 21.6%; in the assay on 786-0 renal it was 51.3%; in the assay on COLO 205 colon, 6.83% (active); in the assay with DU-145 prostate, -7.77% (active).
Regarding `Cc1nc2ccccc2c(N)c1-c1cc(C)c2c(C)nc3ccccc3c2n1`, the growth in the assay with NCI-H23 lung was 44.8%; with NCI-H226 lung, 98.8%; with NCI-H322M lung it was 10.7%; in the assay with HOP-62 NSCLC it was 58.4%; in the assay with NCI-H460 lung, -75.8% (active); in the assay on NCI-H522 lung, 68.6%. The growth with A549/ATCC NSCLC was -75.4% (active); with 786-0 renal, -89.2% (active); with COLO 205 colon, -91% (active); in the assay on DU-145 prostate, -82.4% (active).
Take `Cc1[nH]nc2c1C(c1cnn(C)c1)C(C#N)=C(N)O2` (stereo not given): the growth is 101% with NCI-H23 lung; 105% in the assay on NCI-H226 lung; 96.9% with NCI-H322M lung; 97.9% in the assay on HOP-62 NSCLC; 104% in the assay with NCI-H460 lung; 80.4% in the assay with NCI-H522 lung. For the same compound, the growth with A549/ATCC NSCLC was 96.1%; in the assay with 786-0 renal, 102%; in the assay with COLO 205 colon, 114%; with DU-145 prostate, 110%.
`CCN(CC)CCCOCCCNc1cc(OC)cc2cccnc12`: the growth was 83.8% with NCI-H23 lung; 85% in the assay with NCI-H226 lung; 98.7% with NCI-H322M lung; 91.7% in the assay on HOP-62 NSCLC; 103% with NCI-H460 lung; 82.5% with NCI-H522 lung. The growth was 93.4% in the assay on A549/ATCC NSCLC, 104% in the assay on 786-0 renal, 31.2% in the assay on COLO 205 colon and 116% in the assay with DU-145 prostate.
Turning to `Nc1nc(N)c2c(ccc3nccc32)[nH]1`, the growth with NCI-H23 lung is 50%; in the assay with NCI-H226 lung, 123%; in the assay with NCI-H322M lung, 61%; with HOP-62 NSCLC, 74.8%; with NCI-H460 lung, 20%; in the assay with NCI-H522 lung, 37.9%. The growth in the assay with A549/ATCC NSCLC was 2.16% (active); in the assay on 786-0 renal, 35.8%; in the assay on COLO 205 colon it was 71.4%; with DU-145 prostate, 62.2%.
As for `CC(=O)N1C/C(=C/c2ccc(Cl)cc2)C(=O)/C(=C/c2ccc(Cl)cc2)C1`, the growth with NCI-H23 lung was -28% (active); in the assay on NCI-H226 lung, -39.5% (active); in the assay with NCI-H322M lung it was -9.19% (active); with HOP-62 NSCLC, -29.7% (active); in the assay with NCI-H460 lung, -14.1% (active); in the assay with NCI-H522 lung it was -66.4% (active). Further, the growth in the assay with A549/ATCC NSCLC was -24.6% (active); in the assay with 786-0 renal, -59.3% (active); in the assay on COLO 205 colon, -48.8% (active); in the assay on DU-145 prostate it was -30.5% (active).
Consider `O=C1OCC2=C1C(c1cccc(Cl)c1)c1cc3c(cc1N2CCO)CCC3` (stereo not given), for which the growth is 8.79% (active) with NCI-H23 lung; -18.1% (active) in the assay with NCI-H226 lung; 33% with NCI-H322M lung; 21% in the assay with HOP-62 NSCLC; -12.7% (active) in the assay with NCI-H460 lung; -29.2% (active) with NCI-H522 lung. The growth was 11.7% in the assay on A549/ATCC NSCLC, 18% in the assay on 786-0 renal, -47.1% (active) in the assay with COLO 205 colon and -46.2% (active) with DU-145 prostate.
With `O=C1C(=O)c2ccccc2C(O)=C1CCCc1ccc(C2CCCCCC2)cc1`, the growth with NCI-H23 lung is 23.4%; in the assay on NCI-H226 lung, 37.6%; in the assay on NCI-H322M lung, 23.7%; with HOP-62 NSCLC it was 40.8%; with NCI-H460 lung, 11.6%; with NCI-H522 lung, 42%. Also, the growth in the assay on A549/ATCC NSCLC is 22.7%; in the assay on 786-0 renal it was 55.7%; in the assay with COLO 205 colon, 36.5%; with DU-145 prostate, 44%.
`ClCC#CCSc1ncnc2c1ncn2CC#CCCl`: the growth in the assay with NCI-H23 lung is -6.61% (active); in the assay on NCI-H226 lung, -13.6% (active); in the assay on NCI-H322M lung, 15.3%; in the assay with HOP-62 NSCLC it was -58.4% (active); in the assay with NCI-H460 lung, 1.04% (active); in the assay with NCI-H522 lung, -56% (active). Also, the growth was 46.5% in the assay with A549/ATCC NSCLC, 13.3% in the assay with 786-0 renal, 54.4% in the assay with COLO 205 colon and -20.9% (active) in the assay on DU-145 prostate.

The record behind these values is PubChem BioAssay (NCI).
